Data reported in PubChem BioAssay AID641 (Vanderbilt High Throughput Screening Facility, 2007).
Screen size: about 58,000 compounds; about 3,400 (5.9%) were called active.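 How the source made its calls: active means luminescence count or its row- and column-corrected plate score outside the 99.7% band of the plate's sample wells, on either side; inactive means the rest.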 Many of the other results were omitted from the sample, so actives are more common in it than they were.

molecular target: D(1A) dopamine receptor (Homo sapiens) (UniProt P21728); assay: D1 CRE-luciferase signal change, two-sided – cell-based, HEK293 D1, dopamine EC30, D1 allosteric modulator project, primary screen (AID 641); conditions: dopamine EC30 potentiation, at 10 µM, actives deviate in either direction
Sequence (P21728 whole entry, looked up): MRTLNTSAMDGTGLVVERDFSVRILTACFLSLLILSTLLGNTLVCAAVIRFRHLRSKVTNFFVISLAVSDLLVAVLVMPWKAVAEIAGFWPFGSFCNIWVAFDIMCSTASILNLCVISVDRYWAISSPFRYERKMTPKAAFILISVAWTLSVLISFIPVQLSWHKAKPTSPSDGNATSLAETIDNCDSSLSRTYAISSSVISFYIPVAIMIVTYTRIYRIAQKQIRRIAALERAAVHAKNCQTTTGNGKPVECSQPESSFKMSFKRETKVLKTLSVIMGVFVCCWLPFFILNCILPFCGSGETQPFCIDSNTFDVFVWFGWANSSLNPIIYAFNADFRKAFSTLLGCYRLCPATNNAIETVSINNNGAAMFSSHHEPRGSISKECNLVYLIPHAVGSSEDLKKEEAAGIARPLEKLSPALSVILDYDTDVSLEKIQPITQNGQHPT

Row | Compound | B-score
1 | O=C(Nc1nc(-c2ccncc2)cs1)C1COc2ccccc2O1 (stereo unspecified) | 1.39 (inactive)
2 | OC(COc1ccccc1)Cn1cc(Br)cn1 (stereo unspecified) | -0.000319 (inactive)
3 | CSCCC1NC2(C(=O)Nc3ccc(Cl)cc32)[C@@H]2C(=O)N(C3CCCC3)C(=O)[C@H]12 (stereo partly specified) | 0.395 (inactive)
4 | COc1cc(OC)c(NC(=O)c2ccc(Br)o2)cc1Cl | -0.284 (inactive)
5 | COCCNC(=O)c1snc2ccc(Cl)cc12 | 0.741 (inactive)
6 | Nc1nnc(C2CCCC2)s1 | -1.25 (inactive)
7 | CCCCCC(=O)Nc1ccc2oc(-c3ccncc3)nc2c1 | -0.0351 (inactive)
8 | COc1ccc(-c2nc(-c3ccccc3)no2)c(OC)c1 | -4.54 (active)
9 | CCOC(=O)c1cc(-c2ccc(Cl)s2)nc2c1c(C)nn2C | 0.665 (inactive)
10 | CCn1cc(C(=O)NCc2ccc3c(c2)OCO3)c2cc(OC)c(OC)cc2c1=O | 0.436 (inactive)
11 | CCCN1C(=O)C(NS(=O)(=O)c2ccc(N)cc2)(C(F)(F)F)C(C(=O)OC)=C1C (stereo unspecified) | -0.0535 (inactive)
12 | C=C(C)COc1ccc(-c2n[nH]c(C)c2-c2ccccc2)c(O)c1 | 0.197 (inactive)
13 | CCN(c1ccccc1)S(=O)(=O)c1ccc(N)cc1 | 0.0758 (inactive)
14 | Brc1cccc(-c2nnc3n2CCC3)c1 | 0.138 (inactive)
15 | COc1ccc(C2N=C(N)N=C(N)N2c2ccccc2)cc1OC (stereo unspecified) | -3.55 (active)
16 | O=C(CCSc1ccccc1)NCCSc1ccccn1 | 0.117 (inactive)
17 | CN1C(=O)CC(N2CCN(c3ccccn3)CC2)C1=O (stereo unspecified) | -0.0528 (inactive)
18 | c1c2c(cc3sc(N4CCCCC4)nc13)OCCO2 | -4.94 (active)
19 | CNC(=O)C1CC(=O)N(Cc2ccc3c(c2)OCO3)C(=Nc2ccc(F)cc2)S1 (stereo unspecified) | -4.24 (active)
20 | CCS(=O)(=O)NCCc1ccc(OC)c(OC)c1 | 0.864 (inactive)
21 | COc1ccc(S(=O)(=O)Nc2ccc(S(=O)(=O)N3CCCCC3)cc2)cc1OC | 5.58 (active)
22 | Cn1c(=O)c2cn(-c3cccc4ccccc34)cc2n(C)c1=O | 3.56 (active)
23 | O=C(O)c1cc(S(=O)(=O)N2CCCCCC2)c(Cl)cc1Cl | -0.949 (inactive)
24 | O=C(O)[C@@H]1CCCN1c1ncnc2sc3c(c12)CCC3 | -0.0144 (inactive)
25 | O=C(NCc1ccco1)c1cccn2c(=O)c3cc(Br)ccc3nc12 | -0.861 (inactive)
26 | CCN1CCN(Cc2c(O)ccc3c(=O)c(-c4ccc(OC)c(OC)c4)c(C(F)(F)F)oc23)CC1 | -0.698 (inactive)

Row | Compound | B-score
27 | CC(C)(C)Nc1c(N)c(=O)oc2ccccc12 | -1.25 (inactive)
28 | N#CCSc1nc2ccccc2c(=O)n1-c1ccccc1 | 7.87 (active)
29 | COc1ccc(C2SCCN2S(=O)(=O)c2ccccc2)cc1OC (stereo unspecified) | 0.2 (inactive)
30 | O=C(Nc1ccc2c(c1)OCCO2)c1ccncc1 | -1.34 (inactive)
31 | Cc1ccc(C(CC(=O)O)Nc2nc(N3CCCCC3)nc(N3CCCCC3)n2)cc1 (stereo unspecified) | -0.363 (inactive)
32 | CC(C)(C)NC(=O)C(c1ccncc1)N(C(=O)CNC(=O)c1ccco1)c1ccc2c(c1)OCO2 (stereo unspecified) | 1.5 (inactive)
33 | Cc1nc(Nc2ccc3c(c2)OCCO3)c2nnn(Cc3ccccc3Cl)c2n1 | -2.58 (inactive)
34 | CCn1ncc(C2=NOC(C(=O)N3CCN(c4ccccc4)CC3)C2)c1C (stereo unspecified) | -0.447 (inactive)
35 | CCc1ccc(N(CC)c2ncnc3nc[nH]c23)cc1 | -4 (inactive)
36 | O=C(CSc1nc(-c2ccco2)cc(C(F)(F)F)n1)N1CCc2ccccc2C1 | 0.312 (inactive)
37 | O=c1/c(=C/c2ccc(CNS(=O)(=O)c3ccccc3)o2)sc2n1CCN=2 | -0.139 (inactive)
38 | CSC1=NCCN1C(=O)c1ccc(S(=O)(=O)N2CCOCC2)cc1 | -0.521 (inactive)
39 | O=C(CCC(=O)OCC(F)(F)C(F)F)NCc1ccccc1 | 0.31 (inactive)
40 | c1csc(-c2cn3c(n2)SCC3)c1 | -0.433 (inactive)
41 | COC(=O)Nc1c(C)n(C)n(-c2ccccc2)c1=O | -1.4 (inactive)
42 | O=c1c2ccccc2nc(CSc2nnnn2-c2ccccc2)n1-c1ccccc1 | 0.263 (inactive)
43 | Cc1cc(NC(=O)Nc2ccccc2)n(-c2ccccc2)n1 | -0.331 (inactive)
44 | Cc1ccc(S(=O)(=O)NC(C)C(=O)Nc2ccccc2C(=O)N2CCCC2)cc1 (stereo unspecified) | -1.42 (inactive)
45 | CCOC(=O)N1CCN(CC(=O)c2ccc3c(c2)CCN3)CC1 | -0.515 (inactive)
46 | COc1cccc(-c2nnc(NC(=O)c3ccc(S(=O)(=O)N(CC(C)C)CC(C)C)cc3)o2)c1 | -2.79 (active)
47 | COc1ccccc1-c1nnc(SCC(=O)Nc2ccccc2)o1 | -1.39 (inactive)
48 | O=C1C(C=NCC2CCCO2)=C(O)c2ccccc21 (stereo unspecified) | -0.132 (inactive)
49 | N#Cc1c(/N=C/N2CCCC2)oc(-c2ccccc2)c1-c1ccccc1 | 0.952 (inactive)
50 | COC(=O)c1ccc(/C=N\n2c(C)nnc2C)cc1 | -1.78 (inactive)
51 | COc1ccc(-c2ccc(Nc3ccc(S(=O)(=O)N4CCCC4)cc3)nn2)cc1OC | 1.72 (inactive)
52 | Cc1cc(=O)cc(C)[nH]1 | -0.271 (inactive)

Row | Compound | B-score
53 | CCSc1nc(C)nc2c1oc1ccccc12 | 10.5 (active)
54 | O=C(CN1C(=O)c2ccccc2S1(=O)=O)N1CCc2ccccc21 | -3.68 (active)
55 | COc1cc(-n2c(C)nc3cc(C(=O)NCc4ccco4)ccc32)cc(OC)c1OC | 0.213 (inactive)
56 | O=C1CC(N2CCN(C(c3ccccc3)c3ccccc3)CC2)C(=O)N1 (stereo unspecified) | -0.246 (inactive)
57 | O=c1c2ccccc2oc2nc3n(c(=O)c12)CCCS3 | 0.013 (inactive)
58 | CCCS(=O)(=O)N1CCC(C(=O)NCCCN(C)Cc2ccccc2)CC1 | -0.981 (inactive)
59 | c1csc(-c2nc(-c3ccncc3)no2)c1 | 2.02 (inactive)
60 | CCOc1ccc(C(=O)N(Cc2ccc(N(C)C)cc2)C2CCS(=O)(=O)C2)cc1 (stereo unspecified) | 0.116 (inactive)
61 | OC(COc1cccc2ccccc12)CN1CCN(c2ccccn2)CC1 (stereo unspecified) | -4.42 (active)
62 | N#Cc1nc(COc2ccc(Cl)cc2)oc1N1CCCC1 | 2.09 (inactive)
63 | Cc1occc1C(=O)N1CCCc2ccccc21 | 0.259 (inactive)
64 | COc1ccc(N2CCN(CCNC(=O)c3nnc(Cc4c(F)cccc4Cl)o3)CC2)cc1 | -1.8 (inactive)
65 | CCSC1=C(C#N)C(=O)n2c1cc1c2CCCC1 | -0.914 (inactive)
66 | Cc1nn(-c2ccccc2)c(CC(C)(C)C(=O)O)c1C(=O)O | 0.0788 (inactive)
67 | O=C(CCCn1c(=O)[nH]c2cc(Cl)ccc2c1=O)NCCN1CCN(c2ccccc2)CC1 | -3.76 (active)
68 | COc1cc2[nH]c(=S)n(Cc3ccc(C)o3)c(=O)c2cc1OC | 2.05 (inactive)
69 | Cc1ccc(S(=O)(=O)NC(=O)N2CCCC(C)(C)C2)cc1 | -6.08 (active)
70 | Cc1ccc(C(=O)NCCNS(=O)(=O)c2ccccc2)cc1 | -0.839 (inactive)
71 | Fc1ccc2[nH]c3c(N4CCSCC4)ncnc3c2c1 | -5.42 (active)
72 | CS(=O)(=O)N1CCN(C(=O)Cc2ccccc2)CC1 | -1.05 (inactive)
73 | Cc1ccc(C)c(S(=O)(=O)n2cnc3ccccc32)c1 | 0.135 (inactive)
74 | C=CCSc1nc2c(c(=O)[nH]1)C(C(C)C)C(C#N)=C(N)O2 (stereo unspecified) | 10.1 (active)
75 | COC(=O)c1c(NC(=O)CSc2nc3c(c(=O)n(C)c(=O)n3C)n2C(C)C)sc(C)c1C | 3.35 (inactive)
76 | CCOC(=O)c1c(NC(=O)CSc2nnc(C)c(=O)[nH]2)sc2c1CCC2 | 1.36 (inactive)
77 | CCCC(=O)N=c1sc2cccc(F)c2n1C | 0.69 (inactive)
78 | CCCOC(=O)CC1C(=O)NCCN1Cc1ccc(F)cc1 (stereo unspecified) | -0.0757 (inactive)

Row | Compound | B-score
79 | Clc1ccc(C2CC(c3cccs3)n3ncnc3N2)cc1Cl (stereo unspecified) | 2.58 (inactive)
80 | CCOC(=O)C1=C(C)NC(=O)N(C(C)=O)C1c1ccc(Cl)cc1 (stereo unspecified) | -0.258 (inactive)
81 | O=C(NCCCNCc1ccccc1)c1ccc(/C=N/O)nc1 | -0.581 (inactive)
82 | Cc1ccc(N2C(=O)c3oc4ccccc4c(=O)c3C2c2cccnc2)nc1 (stereo unspecified) | 0.194 (inactive)
83 | O=C(COC(=O)c1ccc(Oc2ccccc2)cc1)Nc1nnc(-c2ccccc2)o1 | -1.16 (inactive)
84 | Cc1cc(/C=N/n2cnnc2)c(C)n1-c1cccc(C(=O)O)c1 | -0.0541 (inactive)
85 | O=C(CN1CCOCC1)Nc1cc(Cl)ccc1Cl | -0.306 (inactive)
86 | O=C(c1ccco1)N(Cc1nc2ccccc2c(=O)[nH]1)C1CCCC1 | -0.0551 (inactive)
87 | COc1cccc(C2/C(=C(/O)c3ccncc3)C(=O)C(=O)N2CCCN(C)C)c1 (stereo unspecified) | -3.02 (active)
88 | CCCCc1c(O)nc2n(c1=O)CCS2 | 3.41 (active)
89 | Nc1ccc(S(=O)(=O)NC(=O)c2ccccc2)cc1 | 31.8 (active)
90 | CC(C)(CNCC(O)c1ccccc1)N1CCOCC1 (stereo unspecified) | 0.153 (inactive)
91 | O=C(C1CCC1)N1CCc2cc(S(=O)(=O)NCc3cccnc3)ccc21 | 4.59 (active)
92 | CCOc1ccc(Nc2oc(Cc3ccccc3)nc2C#N)cc1 | 3.11 (active)
93 | CN1CCN(c2ccc(NC(=O)COc3ccc(Cl)cc3Cl)cc2)CC1 | -5.29 (active)
94 | O=C(Nc1cccc(F)c1)c1ccc(S(=O)(=O)N2CCCC2)cc1 | -0.728 (inactive)
95 | Cc1ccc(C2c3c(oc4ccc(C)cc4c3=O)C(=O)N2CCCN2CCOCC2)cc1 (stereo unspecified) | 1.68 (inactive)
96 | Cc1ccc(C)c(NC(=O)CSc2nnc(Cc3cccn3C)n2-c2ccc(F)cc2)c1 | -0.0122 (inactive)
97 | Fc1ccc(-c2nnc3sc(-c4ccc5c(c4)OCO5)nn23)cc1 | 0.575 (inactive)
98 | CC(C[N+](C)(C)C)OC(N)=O (stereo unspecified) | 0.394 (inactive)
99 | CC1Oc2ccccc2N(Cc2cccnc2)C1=O (stereo unspecified) | 6.15 (active)
100 | CCC(C)NC(=O)N[C@@H](CCSC)C(=O)O (stereo partly specified) | -0.322 (inactive)
101 | CCOc1ccc2nc(NCCNS(=O)(=O)c3ccccc3)c(C#N)cc2c1 | 0.768 (inactive)
